Test results published in PubChem BioAssay AID1619 (SRMLSC, 2009).
Among all 220,000 compounds or so, about 830 (0.38%) were called active. A selection follows. Measured potencies and affinities stand elsewhere. Values without a mark were called inactive.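 How the source made its calls: active means compound inhibiting the enzyme by more than half at any dose during confirmatory dose-response retesting; inconclusive means strong single-dose inhibitors picked by rank but not retested; inactive means the rest.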

What follows are molecules tested against Leucine aminopeptidase (Plasmodium falciparum (isolate 3D7)) (UniProt Q8IL11) (assay: P. falciparum M17LAP inhibitors, primary screen, biochemical, fluorogenic H-Leu-NHMec substrate, 1536-well (AID 1619;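 further: plate controls were full reaction with DMSO carrier for no effect and no enzyme background for full effect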)). Conditions: recombinant M17LAP, H-Leu-NHMec fluorogenic kinetic assay; at 30 µM; active compounds read high.
Chain of Leucine aminopeptidase (Plasmodium falciparum (isolate 3D7)) (Q8IL11 whole entry, looked up): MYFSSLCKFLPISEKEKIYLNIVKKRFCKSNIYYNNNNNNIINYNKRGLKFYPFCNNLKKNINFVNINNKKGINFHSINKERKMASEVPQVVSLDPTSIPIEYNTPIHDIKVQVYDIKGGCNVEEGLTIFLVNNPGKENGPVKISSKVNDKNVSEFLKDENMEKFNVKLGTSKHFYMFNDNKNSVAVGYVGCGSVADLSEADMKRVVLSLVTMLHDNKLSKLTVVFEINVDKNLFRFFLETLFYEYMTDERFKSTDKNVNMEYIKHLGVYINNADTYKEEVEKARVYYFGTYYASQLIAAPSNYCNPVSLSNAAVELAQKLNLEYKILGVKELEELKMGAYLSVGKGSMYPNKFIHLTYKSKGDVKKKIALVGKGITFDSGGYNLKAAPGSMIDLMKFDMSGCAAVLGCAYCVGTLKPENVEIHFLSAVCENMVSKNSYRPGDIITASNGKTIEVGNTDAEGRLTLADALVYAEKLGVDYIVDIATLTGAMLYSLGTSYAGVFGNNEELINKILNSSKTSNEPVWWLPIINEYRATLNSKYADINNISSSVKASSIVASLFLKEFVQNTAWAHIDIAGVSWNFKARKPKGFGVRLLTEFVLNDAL

| Compound | inhibition [%] |
| --- | --- |
| Cc1ccc(Cn2ccc(NC(=O)c3cc(C4CC4)on3)n2)cc1 | 1.62 |
| Cc1ccc(Cn2ccc(NC(=O)c3cc(C)on3)n2)cc1 | -2.56 |
| Cc1c(NC(C)c2ccccc2O)c(=O)n(-c2ccccc2)n1C (stereo not given) | 3.02 |
| C/C(=C\C(=O)c1ccc(Br)cc1)Nc1ccc(Cl)cc1 | -7.69 |
| CCc1nnc(NS(=O)(=O)c2ccc(N=Cc3c(C)[nH]n(-c4ccc(Cl)cc4)c3=O)cc2)s1 | 45.4 |
| CCc1nnc(NS(=O)(=O)c2ccc(NS(=O)(=O)c3ccc(NC(C)=O)cc3)cc2)s1 | 35.4 |
| CCc1nnc(NS(=O)(=O)c2ccc(N3C(=O)c4ccc(C(=O)O)cc4C3=O)cc2)s1 | 3.4 |
| Cc1ccc(-n2[nH]c(C)c(C=Nc3ccc(S(=O)(=O)Nc4nccs4)cc3)c2=O)cc1C | -8.94 |
| Cc1cc(C)nc(NS(=O)(=O)c2ccc(N=Cc3c(C)[nH]n(-c4ccccc4)c3=O)cc2)n1 | 6.98 |
| COc1ccc(C(=O)Nc2ccc(S(=O)(=O)Nc3nccnc3OC)cc2)cc1OC | 16.3 |
| COc1nccnc1NS(=O)(=O)c1ccc(N=Cc2c(C)[nH]n(-c3ccc(Cl)cc3)c2=O)cc1 | 38.5 |
| Cc1[nH]n(-c2ccccc2)c(=O)c1C=Nc1ccc(S(=O)(=O)Nc2nccs2)cc1 | 3.82 |
| O=C(CN1CCOCC1)Nc1ccccc1-c1ccccc1 | -4.42 |
| CCOc1ccccc1N1CCN(C(=O)c2c(C)noc2C)CC1 | -5.81 |
| CCC1CCCN1Cn1cnc2c([nH]c3ccc(C)cc32)c1=O (stereo not given) | 0.76 |
| CCCc1nnc(NC(=O)CCC(=O)NCc2ccc(OC)cc2)s1 | 13.8 |
| CCCCOc1ccccc1Cn1c(=O)oc2ccc(C)cc21 | -14.1 |
| O=C(CSc1ncccn1)n1c2c(c3ccccc31)CCCC2 | 0.07 |
| Cc1nc2ccccc2c2c1C(=O)N(C1CCCCCCC1)C2=O | -2.77 |
| CN1C(=O)CSc2ccc(NC(=O)N3CCN(c4ccccc4)CC3)cc21 | -3.56 |

| Compound | inhibition [%] |
| --- | --- |
| CC1CN(C(=O)c2ccc(N3CCCCC3)c([N+](=O)[O-])c2)CC(C)O1 (stereo not given) | 8.04 |
| Cc1noc(NS(=O)(=O)c2ccc(NC(=O)c3cnc4n(c3=O)CCS4)cc2)c1C | 36 |
| CCOc1cc(/C=N/NC(=S)Nc2ccccc2C(F)(F)F)ccc1OCC(=O)N1CCOCC1 | 0.32 |
| Cc1cc(-c2nc(-c3ccc(C(C)(C)C)cc3)no2)no1 | 2.57 |
| COCCCNC(=O)c1ccc(C2SCC(=O)N2Cc2ccco2)cc1 (stereo not given) | 9.82 |
| COc1cc(SC)ccc1C(=O)NCc1ccc(C)cc1 | -9.45 |
| CCc1nnc(NS(=O)(=O)c2ccc(N3C(=O)c4ccccc4C3=O)cc2)s1 | 19.2 |
| CCc1nnc(NS(=O)(=O)c2ccc(N=CC3=C(O)CC(C)(C)CC3=O)cc2)s1 | 37.1 |
| COc1cccc(/C=C2/NC(=O)NC2=O)c1OCC(=O)Nc1ccccc1 | 1.46 |
| Cc1ccnc2nc(C(=O)OCCOc3ccc(F)cc3)nn12 | -4.95 |
| Cc1ccc(OCC(=O)Nc2cccc(O)c2)cc1C | 17.6 |
| Cc1ccc(OCC(=O)Nc2cc(C(=O)O)cc(C(=O)O)c2)cc1C | -17.5 |
| N#Cc1cc2c(nc1SCC(O)CS(=O)(=O)Cc1ccccc1)CCCC2 (stereo not given) | 22.9 |
| Cc1cc(C)c(C#N)c(SCCS(=O)(=O)Cc2ccccc2)n1 | -2.33 |
| COC(=O)N/N=C/c1cccc(OCCSc2ccc(Cl)cc2)c1 | 11.2 |
| COc1cc(/C(C)=N/NC(=O)CSc2nnc(C)s2)ccc1O | -1.63 |
| C/C(=N\NC(=O)Cc1cccn1C)c1ccc2ccccc2c1 | 32.5 |
| COc1cc(/C(C)=N/NC(=O)CSc2nc3ccccc3[nH]2)ccc1O | 8.45 |
| C/C(=N\NC(=O)COc1ccccc1)c1ccc(O)cc1 | 16.8 |
| C/C(=N\NC(=O)Cc1ccc(F)cc1)c1ccc(O)cc1 | 6.85 |

| Compound | inhibition [%] |
| --- | --- |
| C/C(=N\NC(=O)Cc1c[nH]c2ccccc12)c1ccc2ccccc2c1 | -0.21 |
| CN(C)c1ccc(NC(=S)N2CCN(c3ncc(C(F)(F)F)cc3Cl)CC2)cc1 | -0.82 |
| COc1ccccc1N1CCN(CC(=O)Nc2ccc(-n3cnnn3)cc2)CC1 | -1.4 |
| O=c1cc(N2CCOCC2)[nH]c(=O)n1C1CCCCC1 | 8.33 |
| CC(C)c1nc(-c2c(N)n(C)c(=O)n(C)c2=O)sc1C(=O)C(C)(C)C | -3.01 |
| O=C(c1cc(-c2ccc3c(c2)OCO3)on1)N1CCOCC1 | -10.2 |
| Cc1ccc(NC(=O)Nc2ccc(F)cc2)nc1 | 3.7 |
| CCC(=O)N1CCN(c2ccc(NC(=O)c3ccc([N+](=O)[O-])o3)cc2Cl)CC1 | 3.55 |
| CCOC(=O)N1CCN(C(=O)Nc2cccc3ccccc23)CC1 | 23.7 |
| Fc1cccc(CSc2ccc3nnc(-c4cccnc4)n3n2)c1 | 21.3 |
| O=C(NC(=S)Nc1ccccc1O)c1ccc(-c2ccc(Cl)cc2)o1 | 1.04 |
| COc1ccccc1NC(=S)NC(=O)c1ccc(-c2ccc(Cl)cc2)o1 | 4.34 |
| Cc1ccc(OCC(=O)Nc2ccc(N(C)C)cc2)cc1 | -2.19 |
| Cc1cccc(-c2n[nH]c(=S)n2-c2ccccc2)c1[N+](=O)[O-] | 0.12 |
| COc1ccc(-n2c(C(C)n3nc(C)c([N+](=O)[O-])c3C)n[nH]c2=S)cc1 (stereo not given) | 31.2 |
| Cc1ccc(NC(=S)NC(C)(C)C)c([N+](=O)[O-])c1 | -4.98 |
| O=C(O)[C@H]1CCCC[C@H]1C(=O)NCCc1ccccc1 | 36.3 |
| O=C(O)C1CCCCC1C(=O)NCCc1ccccc1 (stereo not given) | 32.3 |
| CC1=C(C)CC(C(=O)NCc2ccc3c(c2)OCO3)C(C(=O)O)C1 (stereo not given) | 45.8 |
| COc1ccc(CNC(=O)C2CCNCC2)cc1 | -2.52 |
